High-throughput results deposited in PubChem by National Center for Advancing Translational Sciences (NCATS).
Gal4-VP16 FLuc: inhibits Gal4-VP16 luciferase reporter, ROR gamma counter-screen; Drosophila S2 Gal4-VP16 UAS-luciferase, luminescence, 20 h; Potency, µM (highest dose often 53.6 µM), hits mostly inhibitors; 310,000 compounds, 3.5% hits; AID 2546;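 note: Gal4-VP16 expression switched on by copper sulfate through the metallothionein promoter; nearly all actives have a fitted effect of over 50% in size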
CtBP-E1A blk: blocks the CtBP interaction with E1A. AID 651724. AlphaScreen GST-E1A/His-CtBP binding, 1536-well; hits give low values. activity change, % (test concentration not listed). 340,000 compounds, 0.49% hits; in the data active = activity change below about -65%; inconclusive = mostly about -30% to -63%
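AlphaScreen with 125 nM GST-E1A and 125 nM His-CtBP (5X stocks) in Tris pH 8.0, 300 mM NaCl, BSA, Tween 20, TCEP. Compounds preincubated 2 h at 37 deg C, then glutathione donor/nickel acceptor beads added for 1 h at 37 deg C in dark.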
Six1-Eya2 inh: Six1/Eya2 interaction inhibition | 360,000 compounds, 0.56% hits | AID 651725 | AlphaScreen GST-Six1/His-Eya2 binding, biochemical; hits give low values | Q15475+O00167 | activity change, % (no concentration beside the values); in the data active = activity change below about -65%; inconclusive = mostly about -30% to -63%
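AlphaScreen with GST-Six1 and His-Eya2 (5X mix: 250 nM and 500 nM), glutathione donor and nickel acceptor beads; buffer 50 mM Tris pH 8.0, 300 mM NaCl, 1 mM TCEP; 1 h at 37 C in the dark.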
p53 reactivation: re-activators of mutant p53 | 320,000 compounds, 0.063% hits | AID 504706 | H1299 p53-A138V BP100-luciferase reporter, luminescence, 24 h | Potency, µM (highest dose often 92.2 µM), most hits filed as activators; note: nearly all actives have a fitted effect of over 45% in size
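p53-null H1299 cells stably carrying temperature-sensitive p53-A138V and a BP100-luciferase reporter were pinned with compounds (4-point, 1:5 series) and held 24 hrs at 37 deg C. Luminescence was read 10 min after detection reagent.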
RORg inh: ROR gamma (mouse) transcription inhibition; P51450; Drosophila S2 Gal4-RORgamma UAS-luciferase reporter, 20 h; Potency, µM (titrated, usually from 53.6 µM), hits mostly inhibitors; 310,000 compounds, 5.4% hits; note: nearly all actives have a fitted effect of over 60% in size
Target sequence (P51450 whole entry, looked up, the tested form may be a part): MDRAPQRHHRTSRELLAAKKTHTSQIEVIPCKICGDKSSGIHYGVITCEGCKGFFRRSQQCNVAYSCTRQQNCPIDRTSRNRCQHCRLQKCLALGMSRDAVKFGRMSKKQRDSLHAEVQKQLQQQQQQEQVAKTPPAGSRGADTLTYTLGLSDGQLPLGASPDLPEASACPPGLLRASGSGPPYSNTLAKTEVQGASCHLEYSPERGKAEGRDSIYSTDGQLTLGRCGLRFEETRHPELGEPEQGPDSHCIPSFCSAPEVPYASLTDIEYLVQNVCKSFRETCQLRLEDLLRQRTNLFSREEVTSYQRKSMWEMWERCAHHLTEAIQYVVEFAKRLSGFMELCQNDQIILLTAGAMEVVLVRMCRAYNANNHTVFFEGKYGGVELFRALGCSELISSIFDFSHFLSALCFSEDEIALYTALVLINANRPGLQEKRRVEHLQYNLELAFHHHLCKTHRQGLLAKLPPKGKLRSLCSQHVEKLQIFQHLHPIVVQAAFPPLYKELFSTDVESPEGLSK
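ROR gamma transcriptional activity was tracked as Gal4-UAS luciferase output in stably transfected Drosophila Schneider cells, with compound added 1 hr before 700 uM copper sulfate induction and a 20 hr ambient-temperature incubation.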
Of the large screens only hits and unclear results are named; the others gave an inactive call. Hits are enriched below; roughly 5.4% of the tested compounds scored in any of these assays. Unless noted, calls come from the whole dose curve; as a rule, active = well fitted curve in the direction sought with a large enough effect; inconclusive = small, poorly fitted or top-dose-only effect, or another doubt; inactive = no such curve, though single readings can be large; an effect the other way counts as inactive or inconclusive.

COc1cc(NC(=S)Nc2ccccn2)cc(OC)c1	Gal4-VP16 FLuc 5.6µM, RORg inh 2.5µM
FC(F)(F)c1cnc(C(c2ccccc2)c2ncn[nH]2)c(Cl)c1 (stereo unspecified)	none
CN(CC1COc2ccccc2O1)C(=S)NC1CCCCC1 (stereo unspecified)	Gal4-VP16 FLuc inconclusive, RORg inh 13µM
COc1ccc(C(=O)N/N=C/c2sc3ccccc3c2O)cc1	Gal4-VP16 FLuc 4µM, CtBP-E1A blk -65, Six1-Eya2 inh -74, p53 reactivation inconclusive, RORg inh 2.2µM
CN(CC(=O)NC(c1ccccc1)c1ccccc1)Cc1nc2ccccc2c(=O)[nH]1	Gal4-VP16 FLuc 13µM, RORg inh inconclusive
COc1ccc(C(=O)CSc2nc(SC)ns2)cc1OC	none (no result: p53 reactivation)
CN(C)c1ccc(N=c2sc3ccccc3n2C)cc1	Six1-Eya2 inh -84, p53 reactivation inconclusive
CSCCC(NC(=O)c1ccccc1Br)C(=O)NCC(C)(C)N1CCOCC1 (stereo unspecified)	none (no result: Gal4-VP16 FLuc, RORg inh)
C/C(CC(=O)NCc1ccc(F)cc1)=N\NC(N)=S	RORg inh 13µM
N#CC1=C(N)SC(N)=C(C#N)C1C1CC=CCC1 (stereo unspecified)	Gal4-VP16 FLuc inconclusive, RORg inh 16µM
O=C(NCC1CC1)c1cccc2c1C(=O)c1ccc(-c3ccc(OC(F)(F)F)cc3)cc1S2(=O)=O	none (no result: Gal4-VP16 FLuc, RORg inh)
COc1cccc(/C=N/Nc2ncnc(Cl)c2N)c1O	Gal4-VP16 FLuc 3.2µM, CtBP-E1A blk -79, Six1-Eya2 inh -88, p53 reactivation inconclusive, RORg inh 1.8µM
CC1CCN(Cc2nnnn2CCCC(=O)NCCc2cnn(C)c2)CC1	none (no result: CtBP-E1A blk)
COCCNC(=S)N/N=C(\C)c1cccc(OC)c1	Gal4-VP16 FLuc inconclusive, RORg inh 3.98µM
CCCCN1CN(Cc2ccccc2)CNC1=S	Gal4-VP16 FLuc 5.01µM, RORg inh 4.47µM
CCn1c(C)nc2cc(C(=O)NNC(=S)Nc3ccc(C)cc3)ccc21	Gal4-VP16 FLuc inconclusive
NCCc1nnc(SCc2ccccc2Cl)o1	none
CC(=O)c1c(C)[nH]c(C(=O)OCCOc2ccccc2)c1C	Gal4-VP16 FLuc 8.9µM, RORg inh 11µM
COc1cccc2[nH]c3c(N4CCN(Cc5ccc6c(c5)OCO6)CC4)ncnc3c12	none (no result: CtBP-E1A blk, Six1-Eya2 inh)
Cc1c([N+](=O)[O-])nnn1-c1cc(Cl)cc(Cl)c1	none
CCc1ccc(C(C)NC(=S)NC2CCCCC2)cc1 (stereo unspecified)	Gal4-VP16 FLuc 3.2µM, RORg inh 2.2µM
O=C(CCCOc1ccccc1)Nc1ccc(Cl)cn1	none
C/C(=C\C(=O)c1ccccc1)Nc1ccc(Br)c(Cl)c1	none
Cc1cc(C)n(-c2ccc3cccc(NS(C)(=O)=O)c3n2)n1	Gal4-VP16 FLuc inconclusive, RORg inh 4.5µM
Cc1nnc2n(Cc3ccccc3)c(=O)c3c4c(sc3n12)CCCC4	Gal4-VP16 FLuc inconclusive, RORg inh 11µM (no result: CtBP-E1A blk, Six1-Eya2 inh)
CC(C)(C)c1csc(NC(=O)Cc2cccs2)n1	none
O=C(NC(C(=O)N/N=C/c1cc([N+](=O)[O-])ccc1O)c1n[nH]c(=O)c2ccccc12)c1ccccc1 (stereo unspecified)	CtBP-E1A blk -88, Six1-Eya2 inh -90
COc1cccc(N2CCN(c3ncnc4c3[nH]c3ccccc34)CC2C)c1 (stereo unspecified)	Gal4-VP16 FLuc 14µM, RORg inh inconclusive (no result: CtBP-E1A blk, Six1-Eya2 inh)
S=C(NCc1ccco1)NC1CCCc2ccccc21 (stereo unspecified)	Gal4-VP16 FLuc 13µM, RORg inh 4.5µM
CN(C(=O)C(Cl)Cl)C1CC2C=CC1C2 (stereo unspecified)	none
O=C(NC(=S)NC12CC3CC(CC(C3)C1)C2)c1ccc(F)cc1	p53 reactivation inconclusive (no result: Gal4-VP16 FLuc, RORg inh)
CC1=CC(=O)C(C(C)C)=C/C1=N/OS(=O)(=O)c1ccccc1	Gal4-VP16 FLuc 2µM, Six1-Eya2 inh inconclusive, RORg inh 2.8µM (no result: CtBP-E1A blk)
COc1ccc(CNC(=O)CSc2nn3c(=O)c(C(C)(C)C)nnc3s2)cc1OC	RORg inh 3.5µM
CC1CCC2C(=O)N3C(CCC(C)C3c3ccc(-c4ccco4)cc3)C(=O)N2C1c1ccc(-c2ccco2)cc1 (stereo unspecified)	none (no result: CtBP-E1A blk, Six1-Eya2 inh, p53 reactivation)
COc1ccccc1C(=O)NCCC(=O)NCCc1ccccc1	none
c1ccc(-c2ccc(-c3cnc4n3CCCCC4)cc2)cc1	Gal4-VP16 FLuc 11µM, RORg inh 6.3µM
O=C(Nc1nnc(-c2cccnc2)o1)c1ccccc1Cl	Gal4-VP16 FLuc inconclusive, RORg inh 8.9µM
Cc1ccc(-n2c(C)cc(C(=O)CSc3nncs3)c2C)cc1	p53 reactivation inconclusive
CN1CCN(C(=O)c2cc(COc3c(F)cccc3F)on2)CC1c1ccccc1 (stereo unspecified)	Gal4-VP16 FLuc 7.1µM, RORg inh 7.1µM
CCN(CC)c1ccc(/C=N/NC(=O)c2cccc(S(=O)(=O)N3CCOCC3)c2)c(O)c1	Gal4-VP16 FLuc 11.2µM, CtBP-E1A blk inconclusive, Six1-Eya2 inh inconclusive, RORg inh 2.82µM
O=C(OCC(=O)N(CCc1ccccc1)Cc1ccccc1)c1cccc(S(=O)(=O)N2CCOCC2)c1	none (no result: Gal4-VP16 FLuc, p53 reactivation, RORg inh)
O=[N+]([O-])c1ccccc1/C=N/n1c(C2CCCCC2)n[nH]c1=S	Gal4-VP16 FLuc 35µM, p53 reactivation inconclusive, RORg inh inconclusive
O=C(N/C(=C/c1ccc(Cl)cc1)c1nc2ccccc2[nH]1)c1ccco1	none
CSc1nnc(-c2cc3c(s2)-c2ccccc2CC3)o1	RORg inh 1.3µM
CCOc1ccc(CNS(=O)(=O)c2ccc(-c3ccc(=O)[nH]n3)o2)cc1OC	none
O=C(CN(C(=O)CCC(=O)Nc1nccs1)c1cccc(F)c1)NCc1ccc(F)cc1	RORg inh 35µM
COC(=O)N/N=C/c1cn(CCOc2ccc(OC)cc2)c2ccccc12	none
Cc1csc(NC(=O)c2cccn2C)n1	none
Cc1cc(N2CCN(C(=O)Oc3ccc([N+](=O)[O-])cc3)CC2)c2ccccc2n1	none (no result: Gal4-VP16 FLuc, p53 reactivation, RORg inh)
Fc1ccccc1N1CC(c2ccccc2)C(c2cccs2)=N1 (stereo unspecified)	none
Cc1ccsc1/C=N/NC(=S)NCc1ccccc1	RORg inh 0.022µM
CCOC(=O)C1=C(NC(=S)NC(=O)c2ccccc2)c2ccccc2CC1C(C)C (stereo unspecified)	RORg inh 4µM
CN1CCC(=NNC(=O)COc2ccc(Cl)cc2)CC1	none
COc1ccc(CNC(=S)Nc2ccccc2)cc1Cl	Gal4-VP16 FLuc inconclusive, RORg inh inconclusive
Nc1nc2ccccc2n1/N=C/c1ccc(-c2ccccc2)o1	Gal4-VP16 FLuc inconclusive, p53 reactivation inconclusive, RORg inh 7.9µM
CCCCc1ccc(NC(=S)NCc2ccc(OC)cc2)cc1	Gal4-VP16 FLuc inconclusive, p53 reactivation inconclusive, RORg inh 4µM (no result: CtBP-E1A blk)
